CHRM1 antagonist: human M1 muscarinic receptor antagonists, primary screen, CHO-K1 cells, Fluo-8 calcium fluorescence, 1536-well; AID 588852, 2011; CHO-K1 hM1, ACh EC80 antagonist; Muscarinic acetylcholine receptor M1 (Homo sapiens), P11229; 360,000 tested, 1.3% active; inhibition, % at 3 µM;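 active = percent inhibition above its own plate's cutoff, namely the mean of that plate's compound wells plus 3 SD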;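 also: peak over basal fluorescence ratio during 140 s after agonist addition; 0% = ACh EC80 plus DMSO and 100% = DMSO alone without agonist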
Target sequence (P11229 whole entry, looked up): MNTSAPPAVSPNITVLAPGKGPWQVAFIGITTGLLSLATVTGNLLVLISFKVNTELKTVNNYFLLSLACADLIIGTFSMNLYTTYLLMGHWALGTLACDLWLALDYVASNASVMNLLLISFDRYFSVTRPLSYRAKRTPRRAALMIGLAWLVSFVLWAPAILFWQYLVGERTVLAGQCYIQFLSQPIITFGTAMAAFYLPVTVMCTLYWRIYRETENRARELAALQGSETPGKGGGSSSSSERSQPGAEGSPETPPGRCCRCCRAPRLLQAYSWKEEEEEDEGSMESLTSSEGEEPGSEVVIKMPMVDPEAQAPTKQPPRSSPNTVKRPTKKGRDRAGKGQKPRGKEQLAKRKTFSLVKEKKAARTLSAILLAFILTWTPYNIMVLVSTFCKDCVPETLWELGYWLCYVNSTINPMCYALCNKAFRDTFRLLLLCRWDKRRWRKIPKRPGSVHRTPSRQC
M1 ag: human M1 muscarinic receptor agonists, primary screen, Fluo-8 calcium fluorescence, CHO-K1 cells, HTS. CHO-K1 hM1, agonist mode; 0% DMSO, 100% acetylcholine EC100. activation, % at 3 µM. 360,000 tested, 0.33% active. AID 588814, 2011;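 active = activation above the run's mean compound activation plus 3 SD, cut at about 16% in these data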;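 also: peak over basal fluorescence ratio within a 140 s kinetic read after compound addition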
M1 PAM: human M1 muscarinic receptor positive allosteric modulators, primary screen, CHO-K1 cells, Fluo-8 calcium fluorescence, 1536-well; AID 588819, 2011; Muscarinic acetylcholine receptor M1 (Homo sapiens), P11229; activation, % at 3 µM; 360,000 tested, 0.088% active; CHO-K1 hM1, ACh EC20; 0% = ACh EC20, 100% = maximal ACh; in the data active = activation above about 19%, passing the limit was not always enough
CHO-K1 Ca antag: nonselective inhibitor or artifact in parental CHO-K1 cells. inhibition, % at 3 µM. AID 602250. 360,000 tested, 0.6% active. ATP-induced calcium, Fluo-8 fluorescence;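 active = inhibition above a per-plate cutoff, the plate's mean sample inhibition plus 3 SD, cut at about 24% in these data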;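 also: 0% = DMSO plus EC80 ATP and 100% = DMSO alone without ATP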
CHO-K1 Ca ag: counter-screen for M1 agonists: effect in parental CHO-K1 cells; 360,000 tested, 0.48% active; activation, % at 3 µM; Fluo-8 calcium fluorescence; scaled to maximal ATP response, vehicle zero; in the data active = activation above about 15%;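 also: untransfected CHO-K1 host cells lacking M1 receptor as counterscreen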
CHO-K1 Ca PAM: nonselective calcium activators in parental CHO-K1 cells, primary screen, counter-screen for M1 PAM project, cell-based, Fluo-8 calcium fluorescence, full deck, 1536-well; ATP EC20; 0% at ATP EC20, 100% at ATP max; activation, % at 3 µM; 360,000 tested, 0.02% active;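 active = activation above the run cutoff, the mean activation of all test compounds plus 3 SD, cut at about 40% in these data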;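 also: peak over basal fluorescence ratio in a 140 s read after ATP addition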
Numbers without * were called inactive; . = no result given; + = active, no number. In the library only some 2.4% were active in any assay of this set; here they are far more common.

SMILES	CHRM1 antagonist	M1 ag	M1 PAM	CHO-K1 Ca antag	CHO-K1 Ca ag	CHO-K1 Ca PAM
Cc1ccc(C)[n+](CC(=O)c2ccc(-c3ccccc3)cc2)c1	43.6*	-15.8	-34.5	11.7	0.3	17.2
O=C(CSc1nc2[nH]ncc2c(=O)n1-c1ccccc1)NCc1cccs1	-1.6	-4.3	3.7	-13.5	0.4	17.6
CCn1c(=O)cc(SCC(=O)Nc2ccc3c(c2)OCO3)c2ccccc21	-5.2	-6.1	6.6	-14.6	1.8	10.6
CN(c1ccc(C(=O)Nc2ccccn2)cc1)S(=O)(=O)c1ccccc1	-8.1	-0.8	10.8	-10.2	0.5	13.9
OCC1(Cc2ccccc2)CCCN(Cc2ccc(-c3ccco3)cc2)C1 (stereo not drawn)	44.1*	-7.5	-24.4	-10.9	3.5	11.1
CCOC(=O)C1CCN(C(=O)CNC(=O)c2nn(-c3ccc(OC)c(Cl)c3)c(=O)c3ccccc23)CC1	7.2	-8.0	1.6	4.9	4.4	3.0
O=C(COc1ccccc1)Nc1ccncc1	-4.9	0.2	5.5	-8.1	2.9	9.2
CSc1ccc2c(c1)C(N1CCN(C)CC1)Cc1ccc(F)cc1S2 (stereo not drawn)	69.2*	-6.7	-26.9	0.8	1.1	8.7
CN(CC1CCCN(CCc2cccc(C(F)(F)F)c2)C1)C(=O)c1cc2ccccc2o1 (stereo not drawn)	52.0*	-13.3	-39.9	-31.1	5.8	20.0
COc1ccc(Cl)cc1NC(=O)C(C)OC(=O)C1=NNC(=O)CC1 (stereo not drawn)	-16.1	0.6	10.2	-11.2	0.8	1.3
Cc1cc(C)n(-c2nc(Nc3ccccc3C(F)(F)F)nc(-n3nc(C)cc3C)n2)n1	38.1	4.4	-19.0	5.3	19.1*	-0.5
COc1ccc(-n2c(-c3ccc(Cl)cc3)c[n+]3c2CCc2ccccc2-3)cc1	17.9	-12.8	-21.2	-4.3	0.5	24.5
CCCOC1CCCN(C(=O)c2cc(Cl)c(Cl)cc2C(=O)O)C1 (stereo not drawn)	51.7*	59.7*	-18.1	-10.1	-0.1	10.0
O=S(=O)(c1ccccc1)N1CCC(O)(CSc2ccccc2)CC1	10.8	1.5	-0.8	5.7	3.4	-10.3
O=C(N/N=C1\CCCCc2ccccc21)c1ccccn1	-4.3	-12.7	8.4	29.4*	0.1	-15.3
COc1ccc(OCC(=O)OC2CCN(C)CC2)cc1	-1.6	-3.2	5.8	-10.9	0.2	16.8
Clc1ccc(OCc2nnc(SCCN3CCCCC3)n2Cc2ccco2)cc1	98.6*	-5.4	-21.3	17.7	0.1	-8.7
CCCCCCCN(c1ccccc1)[C@@H]1C[C@H]2CCCC(=O)N3CC[C@@H](C1)[C@@H]23	8.9	-10.1	-11.6	-14.3	-0.5	9.1
COCCCN(C(=O)Cc1coc2cc(C)c(C)cc12)c1c(N)n(Cc2ccccc2)c(=O)[nH]c1=O	-8.0	-1.0	3.5	2.5	1.3	10.0
Fc1ccccc1-c1csc(=Nc2cccnc2)n1CCCn1ccnc1	30.4*	-11.1	-26.9	-3.7	2.3	18.4
O=C(Nc1nc2ccccc2[nH]1)NC1CCCCC1	-1.1	8.0	3.6	11.3	23.4*	-1.6
O=C(Cc1cccc(NC(=O)C2CCCN(C(=O)C3CC3)C2)c1)Nc1cccc(C(=O)N2CCOCC2)c1 (stereo not drawn)	-5.7	-0.7	5.3	-3.5	0.7	15.7
COc1ccc(C2=NS(=O)(=O)N(C)C(C(=O)Nc3ccc(C)cc3)=C2)cc1	18.0	3.5	-18.7	3.3	10.1	10.8
Cc1ccc(Cc2c(C3CCCCC3)nc3c4ccccc4ccn23)cc1	3.6	-3.4	-4.9	12.1	0.8	4.8
CCOc1ccc(-c2c(C(=O)N/N=C/c3ccco3)nnn2-c2nonc2N)cc1	2.0	18.2*	-4.9	-6.7	5.2	-17.0
SMILES	CHRM1 antagonist	M1 ag	M1 PAM	CHO-K1 Ca antag	CHO-K1 Ca ag	CHO-K1 Ca PAM
COc1ccc(-c2nc3c4ccccc4ccn3c2Cc2ccc(C)cc2)cc1OC	-19.2	-5.7	-3.3	-5.8	0.2	-8.7
C[C@H](CO)N1C[C@H](C)[C@@H](CN(C)S(C)(=O)=O)Oc2ccc(NC(=O)CCN3CCOCC3)cc2C1=O	-9.0	-2.1	5.3	-12.9	0.2	12.2
O=C(NNC(=O)c1ccccc1F)c1ccc(S(=O)(=O)N2CCCCC2)cc1	8.4	-2.9	-1.5	2.1	0.0	-8.5
CC(C)(O)CN(CCCNC(=S)Nc1ccccc1)C(=S)Nc1ccccc1	-8.6	-2.2	4.1	0.2	0.1	2.8
Cc1ccc(C(=O)N/C(=C\c2cccnc2)C(=O)N2CCCC2)cc1	-8.5	-0.2	13.3	-6.9	0.3	4.8
COC(=O)CNC(=O)COC(=O)/C=C/c1ccc2ccccc2n1	5.0	-1.6	-5.4	12.7	16.0*	3.1
CCn1c(SCC(=O)Nc2cc(C)on2)nnc1-c1ccc(OC)cc1	-6.2	0.8	13.1	-10.5	0.2	19.4
O=C(O)Cc1ccc(NC(=S)Nc2ccc(Br)cc2Cl)cc1	-2.4	0.4	10.7	-4.5	0.3	-3.3
Cc1ccc(NC(=O)N2CCOCC2)cc1NC(=O)N1CCOCC1	-15.9	-0.2	6.6	-11.8	0.9	13.2
CC(C)CN(C(=O)c1ccc(=O)n(C)n1)c1nc2ccccc2s1	5.0	-0.4	8.6	23.7*	-0.3	-7.2
COc1ccc2cc1Oc1ccc(cc1)CC1c3c(cc(OC)c4c3Oc3cc5c(cc3O4)CCNC5C2)CCN1C (stereo not drawn)	90.6*	-11.7	-35.3	-1.3	3.3	-6.3
C=CC[N+]1(CC#CCOC(c2ccccc2)c2ccccc2)CCOCC1	49.2*	-14.1	-27.9	1.0	-0.4	-2.0
COCCCNc1ccn2nc(-c3ccc(OCc4ccccc4)cc3)cc2n1	11.2	1.4	-8.5	11.5	4.5	-8.5
CC(=O)N1Cc2cc(C(=O)NCC(F)(F)F)nc(-c3cccc(-c4cccnc4)c3)c2[C@@H]1CCO	.	.	.	-24.6	0.2	22.1
CN(C)c1ccc(NC(=O)N2CCOCC2)cc1	10.0	-1.2	30.3*	3.6	-0.4	-0.8
Cc1csc(N(C)C(=O)CSc2nnc(COc3cccc4ccccc34)o2)n1	15.6	-3.4	-8.5	5.6	-0.5	60.9*
CCOC(=O)c1c(-c2ccccc2Cl)cn2ccccc12	1.1	-5.7	-8.6	100.0*	1.1	10.1
C[N+]1(CC(=O)OCCCc2ccccc2)CCCCC1	18.9	-8.5	-11.4	-12.1	0.7	4.0
Cc1cc(Cl)c(OCCOCCN2CCN(C)CC2)c(Br)c1	15.2	-10.4	-8.3	15.8	0.6	-10.3
COc1ccc(NS(=O)(=O)c2cc3c(cc2C)N(C(C)=O)CCO3)cc1OC	-4.0	-1.3	3.8	-2.9	-0.8	6.4

Assay outcomes as filed in PubChem BioAssay.
